Only a selection was taken, and hits are over-represented in it overall.
DT40 TDP1 no CPT: qHTS for Inhibitors of human tyrosyl-DNA phosphodiesterase 1 (TDP1): qHTS in cells in absence of CPT. 420,000 compounds, 15% hits. DT40 Tdp1-/- hTDP1 cells, no CPT, ATP luminescence, 48 h. Potency, µM (highest dose often 46.2 µM), without a hit: at the top dose activity change, negative = growth inhibition, most hits filed as inhibitors; further: potency means the concentration at half of the fitted maximal effect; nearly all actives have a fitted effect of over 55% in size
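Chicken DT40 Tdp1-/- cells stably complemented with human TDP1 were seeded at 400 cells/well with DMSO in place of 20 nM camptothecin. After compound pinning, cells grew at least 48 hr at 37 °C; viability read by CellTiter-Glo luminescence.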
ALOX12 inh: ALOX12 (human) lipoxygenase inhibition; P18054; purified 12hLO, xylenol orange hydroperoxide absorbance; Potency, µM (doses to about 108 µM), without a hit: at the highest dose activity change, negative = inhibition, usual class: inhibitors; 580,000 compounds, 1.1% hits; AID 1671190; further: potency means the concentration at half of the fitted maximal effect
Target sequence (P18054 whole entry, looked up): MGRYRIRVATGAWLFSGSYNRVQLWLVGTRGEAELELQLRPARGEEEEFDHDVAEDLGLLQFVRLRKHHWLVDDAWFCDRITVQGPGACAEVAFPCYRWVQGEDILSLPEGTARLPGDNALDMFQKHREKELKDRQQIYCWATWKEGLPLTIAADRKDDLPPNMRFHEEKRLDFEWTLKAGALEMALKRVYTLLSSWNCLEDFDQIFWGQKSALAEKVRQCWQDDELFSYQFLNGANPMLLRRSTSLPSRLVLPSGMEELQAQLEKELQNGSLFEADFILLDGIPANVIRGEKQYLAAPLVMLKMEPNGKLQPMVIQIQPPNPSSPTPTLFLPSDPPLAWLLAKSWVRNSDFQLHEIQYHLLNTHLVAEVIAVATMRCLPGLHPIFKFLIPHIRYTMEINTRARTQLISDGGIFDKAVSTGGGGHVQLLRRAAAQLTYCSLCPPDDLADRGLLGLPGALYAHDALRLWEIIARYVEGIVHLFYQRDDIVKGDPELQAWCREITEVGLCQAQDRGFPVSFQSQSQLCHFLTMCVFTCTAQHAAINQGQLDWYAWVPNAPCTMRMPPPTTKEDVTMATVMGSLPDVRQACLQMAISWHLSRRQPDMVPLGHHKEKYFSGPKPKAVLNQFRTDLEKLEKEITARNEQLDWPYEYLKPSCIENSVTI
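Purified human 12hLO (150 nM final) in 25 mM Hepes, 0.01% Triton X-100, pH 7.0 was preincubated 15 min at room temperature with compound. Then 40 uM arachidonic acid was added, 30 min. Hydroperoxide was read by Fe-XO absorbance ratio 573/405 nm.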
HT1080 IDH1KD tx: HT-1080 IDH1 knockdown cell toxicity (counter line); 360,000 compounds, 2% hits; Potency, µM (top dose mostly 46.1 µM), for the others: at the highest dose activity, negative = toxicity, usual class: cytotoxic; HT-1080 IDH1 knockdown viability, ATP luminescence, 48 h;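 further: potency means the concentration at half of the fitted maximal effect; 0% = DMSO wells and -100% = cell-free medium wells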
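Assay cells: HT-1080 with IDH1 knockdown, 750 per well, RPMI/5% FBS. Exposure: 48 h at 37 °C following 2 h pre-incubation. Read: CellTiter-Glo luminescence; fitted concentration-response, curve class assigned.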
HT1080-NT tox: kills 2HG-producing HT-1080-NT fibrosarcoma cells. HT-1080-NT fibrosarcoma viability, CellTiter-Glo ATP luminescence, 48 h. Potency, µM (series often up to 46.1 µM), for inactives: at the highest dose activity, negative = less viability, most hits filed as cytotoxic. 360,000 compounds, 1.6% hits;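 further: NT is the 2HG producing partner of a matched IDH1 knockdown line; potency means the concentration at half of the fitted maximal effect; 0% = DMSO-treated cells and -100% = media-only wells without cells; nearly all actives have a fitted effect of over 55% in size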
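Viability of the 2HG-overproducing fibrosarcoma line after 48 hours of compound exposure at 37 degrees C was determined by luminescence with CellTiter-Glo, and concentration-effect curves were then fitted and categorized.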
DT40 TDP1 CPT: growth inhibition of DT40 Tdp1-/-;hTDP1 cells with camptothecin (screen for TDP1 inhibitors). 420,000 compounds, 12% hits. chicken DT40 Tdp1-/-;hTDP1 cells + 20 nM CPT, ATP luminescence, 48 h. Potency, µM (series often up to 46.2 µM), without a hit: at the highest dose activity change, negative = growth inhibition, most hits filed as inhibitors; further: potency means the concentration at half of the fitted maximal effect; nearly all actives have a fitted effect of over 55% in size
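Chicken DT40 Tdp1-/- cells stably complemented with human TDP1 were seeded at 400 cells/well in medium containing 20 nM camptothecin, exposed to pin-transferred compounds, and grown at 37 °C for at least 48 hr. Viability was read as ATP luminescence.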
IL-1B inflam inh: blocks inflammasome-driven IL-1 beta release. THP-1 LPS/ATP IL-1B secretion, AlphaLISA, 16 h; active compounds read low. activity change, % at 57.5 µM. 360,000 compounds, 4.7% hits; in the data active means activity change below about -50%; inconclusive means mostly about -30% to -49%
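THP-1 cells pretreated 1 hr with compounds (up to 57.5 uM final), then stimulated with LPS (250 ng/mL final) plus ATP (1.25 mM final); secreted IL-1B measured by AlphaLISA after 16 hr, decreased signal indicating inhibition.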
Numbers without * were called inactive; i = inactive; ? = inconclusive; · = not tested or not shown; [ ] = dose if it differs, or a comment. Unless noted, the call rests on the fitted dose curve; in most records, active means well fitted curve in the direction sought with a large enough effect; inconclusive means small, poorly fitted or top-dose-only effect, or another doubt; inactive means no such curve, though single readings can be large; an effect the other way counts as inactive or inconclusive. Unless noted, on the % scale 0 is the no-effect control and ±100 the full control effect.

SMILES	DT40 TDP1 no CPT	ALOX12 inh	HT1080 IDH1KD tx	HT1080-NT tox	DT40 TDP1 CPT	IL-1B inflam inh
Cc1cc(C)cc(NC(=O)CCc2c(C)nn(-c3ccc(N4CCCCC4)nn3)c2C)c1	?	10%	-1%	-7%	?	-17
CCc1nc2c(OCCC3CCCCC3)cccn2c1N(C)C(=O)c1ccc(C)cc1	15µM*	45µM*	?	?	15µM*	-99*
CCCN1CCCCC12Cc1ccccc1CN([S+](C)(=O)[O-])C2 (stereo not drawn)	·	4%[6.33 µM]	·	·	·	·
Brc1ccccc1-c1nnc2sc(-c3ccc4c(c3)OCCO4)nn12	23µM*	5%	·	·	12µM*	?
Fc1cc(F)cc(NC(=S)Nc2ccccc2N2CCOCC2)c1	26µM*	-21%	-5%	5%	-15%	-9
Cc1ccc(NC(=O)Cc2ccc(-n3c(C)nc4cccnc43)cc2)cc1C	18µM*	3%	·	·	12µM*	·
CCCCn1c(SCC(=O)c2cc(OC)ccc2OC)nc2cc(S(N)(=O)=O)ccc21	-19%	55%	-3%	-7%	0%	20
CCCCN(C)C(=O)C1CCC(CNS(=O)(=O)c2ccc3c(c2)CC(C)N3C(C)=O)CC1 (stereo not drawn)	16µM*	8%	8%	-5%	13µM*	17
COc1cccc(-c2cc3nc(-c4ccccc4)cc(N4CCN(C(=O)c5ccoc5)CC4)n3n2)c1	5.2µM*	-13%	?	-18%	7.3µM*	-13
CCOc1cc(=O)n2c(c1C(=O)Nc1ccc(C)cc1Cl)CCCC2	·	26%	·	·	·	·
CC(=O)C(N=Nc1ccccc1)(Sc1nnc(-c2ccccc2)n1-c1ccccc1)C(C)=O	16µM*	0%	-30%	-28%	?	-5
Cc1cc(C)c2c(=O)n(CC(=O)NCCCN3CCN(c4ccccc4F)CC3)sc2n1	3.3µM*	·	1%	?	4.6µM*	?
Cn1c(NCc2c[nH]c3ccccc23)nc2ccccc21	?	14%	6%	4%	?	-92*
CC(Sc1nc2nc[nH]c2c(=O)[nH]1)C(=O)Nc1ccc(F)cc1 (stereo not drawn)	·	22%	·	·	·	·
O=[N+]([O-])c1ccc(COc2ccc(-c3[nH]ncc3-c3ccc(Cl)cc3)c(O)c2)cc1	23µM*	-23%	23µM*	?	?	-92*
CC(C1=C(O)CC(C)(C)CC1=O)C1=C(O)CC(C)(C)CC1=O	·	-12%	·	·	·	·
N/C(=N\c1nc2c(c(=O)[nH]1)CCCC2)Nc1ccccc1	?	0%[57.4 µM]	0%	-2%	-27%	6
COc1cc(/C=N/NC(=O)c2ccc(-c3ccccc3)cc2)cc(OC)c1OC	?	-7%	-10%	0%	21µM*	-20
CCn1nc(C)cc1C(=O)N1CCCN(Cc2ccc(F)cc2)C(C(C)C)C1 (stereo not drawn)	·	53%	·	·	·	·
COc1ccc(Cn2c(=O)c3oc4ccccc4c3n(Cc3ccc(Cl)cc3)c2=O)cc1	0%	-20%	·	·	0%	·
CC(C)(C)C1CCc2c(sc(NC(=O)C3CCCO3)c2C(N)=O)C1 (stereo not drawn)	18µM*	-5%	?	?	?	-9
COC(=O)c1ccccc1NC(=O)CNc1cc(OC)c(OC)cc1C	18µM*	-5%	1%	-5%	?	22
Cc1nc2cccnc2n1CC1CCCN(S(=O)(=O)Cc2ccc(Cl)cc2)C1 (stereo not drawn)	·	-9%	·	·	·	·
c1ccc2c(c1)OCC(CNCC1COc3ccccc3O1)O2 (stereo not drawn)	0%	15%	-1%	-7%	-8%	30
CCCN(CCC)c1ccc(C2N=C(N)Nc3nc4ccccc4n32)cc1 (stereo not drawn)	16µM*	?	·	·	23µM*	·
SMILES	DT40 TDP1 no CPT	ALOX12 inh	HT1080 IDH1KD tx	HT1080-NT tox	DT40 TDP1 CPT	IL-1B inflam inh
CCC(=O)c1ccc(N2CCN(C(=O)COc3ccc(F)cc3)CC2)c(F)c1	23µM*	i	-7%	-2%	21µM*	-8
CN(CC(=O)Nc1c(Cl)cccc1Cl)C(=O)c1cc(-c2cccs2)nn1-c1ccccc1	?	3%	4%	7%	?	-2
Cc1ccc(NC(=O)c2cc(F)ccc2Br)nc1	·	5%	·	·	·	·
CCN(CC)C(=S)SCCOc1cccc(C)c1	·	2%	·	·	·	·
Fc1ccccc1C1=NC(c2ccc(C(F)(F)F)cc2)=Nc2ccccc2N1	?	-27%	·	·	?	·
CCOC(=O)C1CCN(C(=O)Cn2ncc3c4ccccc4n(Cc4ccccc4F)c3c2=O)CC1	4.6µM*	0%	·	·	3.3µM*	·
Cc1cc(C)c(NC(=S)NCCO)c(C)c1	8%	9%	-1%	-1%	2%	25
COc1ccccc1NC(=O)C(=O)NCCC1CCCCN1S(=O)(=O)c1cccs1 (stereo not drawn)	18µM*	-2%	-17%	-22%	29µM*	-17
CCC(C)NC(=O)Cn1c(=O)n(C)c(=O)c2sc(N3CCCC3)nc21 (stereo not drawn)	·	-19%	·	·	·	·
COC(=O)[C@H](NC(=O)[C@@H]1C[C@H](NC(=O)Nc2cccc(SC)c2)CN1C(=O)c1cccn1C)C(C)C	·	-2%	·	·	·	·
Cc1nn(Cc2ccc(Cl)cc2Cl)c(C)c1NC(=O)c1nn(C)cc1Cl	9.2µM*	-18%	-12%	6%	8.2µM*	0
CCCc1cnc(Nc2nc(C(N)Cc3ccc(OC)cc3)cs2)nc1 (stereo not drawn)	?	-22%	?	21µM*	?	?
O=C(Cc1ccccc1)NCCC1CCN(C(=O)Nc2ccc(F)cc2)CC1	·	28%	·	·	·	·
CC(C)(C)OC(=O)N1CC=C2C(C#N)=C(N)C(C#N)(C#N)C(c3cccs3)C2C1 (stereo not drawn)	23µM*	-18%	-24%	-28%	?	-21
Cc1ccc2nc(-c3ccc(SCC(=O)Nc4nnc(C)s4)nc3)[nH]c2c1	15µM*	?	9.2µM*	21µM*	?	-95*
Cc1c(C)n(Cc2ccccc2)c2ccc(C(=O)NCCc3ccccc3Cl)cc12	?	0%	·	·	21µM*	·
CCc1ccc(CNC(=O)c2ccc3c(c2)NC(=O)C(N2CCOCC2)S3)cc1 (stereo not drawn)	-57%	-14%	-29%	?	23µM*	-6
CCc1ccc(S(=O)(=O)c2nnn3c2nc(NC2CCCC2)c2ccccc23)cc1	·	2%[6.33 µM]	·	·	·	·

Source: PubChem (National Center for Advancing Translational Sciences (NCATS))
